Measurements taken from publication PMC4666376, “Characterisation of aptamer–target interactions by branched selection and high-throughput sequencing of SELEX pools”.

target: PAI-1 wild type, active (human, UniProt P05121 24-402); test: branched SELEX with high-throughput sequencing; PAI-1 immobilised on polyclonal anti-PAI-1 antibody; HBS (10 mM HEPES pH 7.4, 140 mM NaCl), 2 mM MgCl2, 2 mM CaCl2, 0.1% BSA; RNA pool 100 nM; PAI-1 captured on antibody-coated wells; 45 min; binding temperature not stated (PAI-1 capture at room temperature); high values mean tight binding; details: protein: recombinant; tags: N-terminal His6; structured_RNA; 2'-F pyrimidines;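 further: Pool frequency after one selection round with this target divided by frequency before selection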
Sequence (P05121 24-402): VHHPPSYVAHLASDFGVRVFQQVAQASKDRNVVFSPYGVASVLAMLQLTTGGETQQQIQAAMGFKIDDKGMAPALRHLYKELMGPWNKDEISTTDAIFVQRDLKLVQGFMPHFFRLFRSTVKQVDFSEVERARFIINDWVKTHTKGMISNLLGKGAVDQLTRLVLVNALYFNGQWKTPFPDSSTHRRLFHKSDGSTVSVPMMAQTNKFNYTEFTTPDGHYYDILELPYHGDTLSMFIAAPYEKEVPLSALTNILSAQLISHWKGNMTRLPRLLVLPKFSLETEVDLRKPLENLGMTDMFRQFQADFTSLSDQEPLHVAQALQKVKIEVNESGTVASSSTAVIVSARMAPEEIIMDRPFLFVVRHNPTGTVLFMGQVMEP

| Sequence | binding signal |
| --- | --- |
| GGGGCCACCAACGACAUUGUCGUAGGACGUGAGUGUCUGACCGAUGUAGUUGGGUUGAUAUAAAUAGUGCCCAUGGAUC | 0.65 enrichment factor |
| GGGGCCACCAACGACAUUUGUCAACAUAACGUAGAGCAAUUACAGCUCGAUCAGUUGAUAUAAAUAGUGCCCAUGGAUC | 3.13 enrichment factor |
| GGGGCCACCAACGACAUUGACCAUGUAGGACUUAAAGUCUGACCACAAUGUGUGUUGAUAUAAAUAGUGCCCAUGGAUC | 0.6 enrichment factor |
| GGGGCCACCAACGACAUUGACCCGUAGUGUCUUACUACGACUUGUAGAUGUUGUUGAUAUAAAUAGUGCCCAUGGAUC | 0.5 enrichment factor |
| GGGGCCACCAACGACAUUAAGUUCGUCCUCUUCCAAGAGAAGGGGUCUAUGCCGUUGAUAUAAAUAGUGCCCAUGGAUC | 5.35 enrichment factor |
| GGGGCCACCAACGACAUUGGUAAUGGUGUGAAUUAACCUUAAGCCUAUUGGUUGUUGAUAUAAAUAGUGCCCAUGGAUC | 0.22 enrichment factor |
| GGGGCCACCAACGACAUUACGUAGUUGCCUAAUAAAGGUAGCGAUUUGGAUUCGUUGAUAUAAAUAGUGCCCAUGGAUC | 1.28 enrichment factor |
| GGGGCCACCAACGACAUUGUCGUAGCCGGACUCCACCGGUGACCAAUGAGCGUUGAUAUAAAUAGUGCCCAUGGAUC | 0.57 enrichment factor |
| GGGGCCACCAACGACAUUCUAGUCUGGUAGCAAUACCUAAGUUCGUCUAGAAAGUUGAUAUAAAUAGUGCCCAUGGAUC | 0.89 enrichment factor |
| GGGGCCACCAACGACAUUGAGUCUAGACAAAAUUGUCUUAAGUUCGUCUUAAUGUUGAUAUAAAUAGUGCCCAUGGAUC | 7.89 enrichment factor |
| GGGGCCACCAACGACAUUAGCAGUCGUAGGCCGUAAUGGCUGACCUGUAUGACGUUGAUAUAAAUAGUGCCCAUGGAUC | 0.68 enrichment factor |
| GGGGCCACCAACGACAUUUAAGUUCGUCUCACUGACUCUGCAGUGAGUCUAAUGUUGAUAUAAAUAGUGCCCAUGGAUC | 7.58 enrichment factor |
| GGGGCCACCAACGACAUUGUAGACUUGUCAACGGUCGACUGUCGAUACAUGUGUUGAUAUAAAUAGUGCCCAUGGAUC | 0.56 enrichment factor |
| GGGGCCACCAACGACAUUGAUCAACGAUCACCAUGAUACACAUGGAUCACGUAGUUGAUAUAAAUAGUGCCCAUGGAUC | 0.62 enrichment factor |
| GGGGCCACCAACGACAUUCCUGCAACGUAGGCGCGUAAGCUCCGAUCAAGGAUGUUGAUAUAAAUAGUGCCCAUGGAUC | 0.53 enrichment factor |
| GGGGCCACCAACGACAUUUGCGUAAGCAUCCUUCGAUGUACCACAUCGAGAUCGUUGAUAUAAAUAGUGCCCAUGGAUC | 1.04 enrichment factor |
| GGGGCCACCAACGACAUUCUAAGUUCGUCCUACUUACUCUUGUAGGUCUGAAUGUUGAUAUAAAUAGUGCCCAUGGAUC | 16.4 enrichment factor |
| GGGGCCACCAACGACAUUCUGGGCCGUAGGCGAUAUUAGCCGAUCCCAGAAGAGUUGAUAUAAAUAGUGCCCAUGGAUC | 1.43 enrichment factor |
| GGGGCCACCAACGACAUUGAGCUACGGCUAAGCCGCUAUAGUCUUCAGGAAUCGUUGAUAUAAAUAGUGCCCAUGGAUC | 0.33 enrichment factor |
| GGGGCCACCAACGACAUUGCACCUGUAGGCUAGGUCACUGGCUGACUGCAAUUGUUGAUAUAAAUAGUGCCCAUGGAUC | 0.47 enrichment factor |
| GGGGCCACCAACGACAUUCACCACGUAGUGAAACUUUCACGACUAGAAUGUAAGUUGAUAUAAAUAGUGCCCAUGGAUC | 0.74 enrichment factor |
| GGGGCCACCAACGACAUUAUCGACCAUAACGUAGCGGGCUUUCCCGUGAUCAGGUUGAUAUAAAUAGUGCCCAUGGAUC | 0.91 enrichment factor |
| GGGGCCACCAACGACAUUAAGUUUCGUCCGGAUCGUGCAAUCCGGUCUAUGUGGUUGAUAUAAAUAGUGCCCAUGGAUC | 4.02 enrichment factor |
| GGGGCCACCAACGACAUUGUUGAGCGCUGAGUUUCUGCGUUAGUUCUGUCAAUGUUGAUAUAAAUAGUGCCCAUGGAUC | 3.37 enrichment factor |
| GGGGCCACCAACGACAUUUGACAUCGUAGGCAAAAAAGCUGACUGUUCAGAUUGUUGAUAUAAAUAGUGCCCAUGGAUC | 2.86 enrichment factor |
